# Source: PubChem BioAssay (EPA / NIEHS)
# Results filed as inconclusive are left out. Activity calls are given as the source filed them. Rule for the calls: active = hit-call score of the fitted dose curve at least 0.9, where 1 is the maximum; inconclusive = response in the unintended direction; inactive = score below 0.9.
# Assay: ACEA_ER_AUC_viability: ACEA Biosciences xCELLigence Real-Time Cell Analysis on Estrogen Receptor Agonism for Viability (AID 2283782);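 note: continuous compound exposure with impedance area under curve over 80 h; hit means loss of impedance signal meaning reduced cell growth or viability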
# Procedure, shortened: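 T-47D; phenol red-free RPMI1640 + 10% CS-FBS; 8 conc., 1:4 serial, max 100 uM final, ≤0.5% DMSO; n = 2; continuous exposure; impedance monitored to 80 h post-dose; AUC vs DMSO.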
SMILES,AC50,outcome
CN(C)CCCNCCCN(C)C,50 µM (active),–
CCCCCCCC1CCCC1=O (centres undefined),–,inactive
O=S(=O)(O)CCCN1CCOCC1,36.6 µM (active),–
O=C1CCCCCCCCCCCC(=O)OCCO1,71.8 µM (active),–
[Cu+],–,inactive
CC(CO)c1ccccc1 (centres undefined),–,inactive
O=S(=O)(O)c1cc(O)c(O)c(S(=O)(=O)O)c1,–,inactive
CCCCCC#CC(=O)OC,50 µM (active),–
c1ccc(-c2nn[nH]n2)cc1,–,inactive
N#CCCNCCC#N,–,inactive
C=C1CC/C=C(\C)CC[C@@H]2[C@@H]1CC2(C)C,–,inactive
CCC(C)(C)c1cc(O)c(C(C)(C)CC)cc1O,72.7 µM (active),–
C=CCOC(=O)/C=C\C(=O)OCC=C,94.9 µM (active),–
CC(=O)c1cccnc1,–,inactive
Brc1cc(Br)cc(Br)c1,–,inactive
OCCN1CCOCC1,–,inactive
CC(CO)(CO)[N+](=O)[O-],–,inactive
CC(=O)CCc1ccc(O)cc1,–,inactive
ClCCOCCOCCCl,–,inactive
C=C(C)C(=O)OCCOCCOC(=O)C(=C)C,21.2 µM (active),–

SMILES,AC50,outcome
C=C(C)CCCC(C)CCO (centres undefined),50 µM (active),–
CCO[Si](CCC#N)(OCC)OCC,–,inactive
CCCCCCCCCC(=O)OCC,–,inactive
CCC(CC)CO,–,inactive
Cc1ccccc1S,–,inactive
O=C(O)c1cccc(Cl)n1,–,inactive
O=C(O)c1cc2ccccc2cc1O,–,inactive
C=C1CC[C@H]2O[C@]2(C)CC[C@@H]2[C@@H]1CC2(C)C,–,inactive
CC(C)CCOC(=O)CC(C)C,–,inactive
CC(C)COC(=O)c1ccccc1,–,inactive
CCCC1CCOC(C)S1 (centres undefined),–,inactive
CC(C)OB(OC(C)C)OC(C)C,–,inactive
CN(C)CCC=C1c2ccccc2CCc2ccccc21,26.2 µM (active),–
CC=CC(=O)C1=C(C)C=CCC1(C)C,–,inactive
CCCCC1CCCCC(=O)O1 (centres undefined),–,inactive
C/C=C(\C)C(=O)OC/C=C(\C)CCC=C(C)C,78.2 µM (active),–
CC(C)N1C(=O)c2ccccc2C1=O,–,inactive
CC1(C)CC(N)CC(C)(CN)C1 (centres undefined),–,inactive
CC/C=C/CCCCCCCCCCOC(C)=O,–,inactive
